Assay results taken from PubChem BioAssay (NCI).
About 79,000 compounds went through this panel and 15% of them were active in at least one assay; those are over-represented in the sample as a whole. Values without a mark were called inactive. The source made the active and inactive calls. Rule as the data show it: active = growth inhibition above about 70%; inactive = the rest. Where a SMILES comes first, the peptide text is derived from it. The star is where a group is joined. Boc = CC(C)(C)OC(=O)*; NHNH2 = NN*

Key:
[1] = NCI Yeast Anticancer Drug Screen. Data for the rad50 strain (AID 155);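 also: 0% = growth of vehicle-only cultures of the same strain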; conditions: S. cerevisiae rad50 strain growth inhibition; at 50.0 µM; stronger effect = higher value
Procedure, shortened: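 Relative growth inhibition (compound vs vehicle) was measured in yeast with a defined repair-gene alteration.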

[2] = NCI Yeast Anticancer Drug Screen. Data for the mec2-1 strain (AID 157); conditions: S. cerevisiae mec2-1 strain, at 50.0 µM, stronger effect = higher value
Procedure, shortened: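 Compounds were applied to mec2-1 yeast cells. Their growth was then compared with that of vehicle-treated cultures to give growth inhibition.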

[3] = NCI Yeast Anticancer Drug Screen. Data for the sgs1 mgt1 strain (AID 161);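 also: 0% = growth of cultures given vehicle only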; conditions: S. cerevisiae sgs1 mgt1 strain, at 50.0 µM, stronger effect = higher value
Procedure, shortened: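 Yeast cells carrying a defined DNA-repair defect were exposed to test compounds. Growth inhibition was measured relative to vehicle-treated controls.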

[4] = NCI Yeast Anticancer Drug Screen. Data for the cln2 rad14 strain (AID 165);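 also: 0% = growth equal to vehicle treated cultures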; conditions: S. cerevisiae cln2 rad14 strain, at 50.0 µM, stronger effect = higher value
Procedure, shortened: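 Strain: cln2 rad14 yeast, altered in cell cycle control and DNA damage repair. Read-out: growth inhibition vs vehicle.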

[5] = NCI Yeast Anticancer Drug Screen. Data for the bub3 strain (AID 167); conditions: S. cerevisiae bub3 mutant strain, at 50.0 µM, stronger effect = higher value
Procedure, shortened: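 Screening used yeast with an engineered genetic alteration affecting cell cycle control. Compound-exposed cultures were compared with vehicle cultures, and reduced growth was taken as inhibition.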

[6] = NCI Yeast Anticancer Drug Screen. Data for the mlh1 rad18 strain (AID 175); conditions: S. cerevisiae mlh1 rad18 strain growth inhibition; at 50.0 µM; stronger effect = higher value
Procedure, shortened: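 A repair-deficient yeast strain is exposed to test compound, and growth is scored relative to vehicle-treated controls.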

SMILES	growth inhibition [1]	growth inhibition [2]	growth inhibition [3]	growth inhibition [4]	growth inhibition [5]	growth inhibition [6]
Cc1ccc(NC(=O)Nc2cccc(Cl)c2)cc1C	-0.1%	5.05%	-4.95%	-17.2%	5.1%	-16.6%
COC(=O)/C=C/c1ccccc1	17.4%	-14.3%	-15.6%	-1.2%	-27.9%	19.4%
COc1ccc(N=NN(C(C)=O)c2ccccc2)cc1	2.85%	10.2%	35.5%	-5.75%	-1%	19.1%
CCC(C)C(NC(=O)C(Cc1c[nH]c2ccccc12)NC(=O)OC(C)(C)C)C(=O)NN (stereo not drawn) (Boc-Trp-Ile-NHNH2; configuration not given here)	24.8%	3.7%	8.5%	15.4%	-4.35%	15.6%
CC1=NN2C(=O)C(C)SC2=NC(C)(C)C1 (stereo not given)	-5.6%	-17.9%	-3.15%	29.2%	-8.2%	-16.3%
CC(=O)OCC1COC(C2CC=CCC2C)O1 (stereo not given)	-1.9%	-8.9%	-8.35%	4.05%	13.6%	-7.6%
O=C1C(=Cc2ccco2)C(=O)C2CCCCC12 (stereo not given)	6.8%	-9%	-10.8%	13%	2.4%	13.6%
COC1OC2COC(c3ccccc3)OC2C(N=[N+]=[N-])C1O (stereo not given)	-0.1%	4%	-4.9%	-31.2%	-7.45%	2.2%
CC1(c2ccc(C(O)c3ccccc3)s2)OCCO1 (stereo not given)	1.8%	7.3%	10.9%	12.9%	11.4%	15.6%
CC(=O)O[C@H]1C(=O)[C@]2(C)[C@@H](OC(=O)OCCC(O)CO)C[C@H]3OC[C@@]3(OC(C)=O)[C@H]2[C@H](OC(=O)c2ccccc2)[C@]2(O)C[C@H](OC(=O)[C@H](O)[C@@H](NC(=O)c3ccccc3)c3ccccc3)C(C)=C1C2(C)C (stereo not given in full)	1.65%	-7.2%	2.25%	3.95%	-19.2%	-0.35%
CCOc1ccccc1Br	-2.05%	8.65%	-2.05%	-9.8%	1%	-38.2%
O=c1cn[nH]c(=O)[nH]1	35.4%	0.7%	32.5%	10.8%	4.9%	11.5%
COc1ccc(Nc2nc(N)nc3c2ncn3C2OC(CO)C(O)C2O)cc1 (stereo not given)	-9.6%	-17.9%	-13.2%	-7%	2.05%	-11.5%
Cc1ccc(N=NN(C)C)cc1NC(=O)NCC(=O)OC(C)(C)C	4.7%	8.7%	4.95%	-31.6%	7.25%	7.8%
COc1ccc2[nH]c(=O)c(C(C)=O)c(O)c2c1	3%	6.95%	6.15%	1.6%	7.15%	7.85%
Ic1ccc(-n2cccc2)cc1	8.4%	5.55%	-1.7%	-3.25%	13.8%	-18.6%
C/C(=N/NC(=O)c1ccccc1)C(=O)c1ccccc1	-4.4%	-12.2%	-2.65%	-1.2%	6%	-0.15%
CC1C2CC(CC(=O)N2)C1(C)C (stereo not given)	15.6%	21.6%	21.7%	15.1%	11.2%	13.6%
CC1(C)CCCCCCC2CC2CCCCCC(C)(C)C1=O (stereo not given)	1%	-6.15%	-4.8%	7.8%	-11.5%	24.1%
CCOC(=O)C(Cc1ccc(Cl)cc1)(Cc1ccc(Cl)cc1)C(=O)OCC	0.75%	-30.4%	-18%	6.15%	-15.8%	-10.7%

SMILES	growth inhibition [1]	growth inhibition [2]	growth inhibition [3]	growth inhibition [4]	growth inhibition [5]	growth inhibition [6]
O=C(N/N=C\c1ccccn1)Nc1ccc(N=Nc2ccccc2)cc1	6.55%	-9.85%	-1.65%	-3.9%	5.75%	4.9%
COC1=CCC=C(C(C)(C)C)C1	-45.8%	-22.6%	-10.5%	-32.1%	-12.2%	21.7%
C[n+]1cccc2c(=O)c3ccccc3oc21	0.8%	-14.5%	-6.25%	-17.9%	4.65%	-20.2%
CC(=O)NNc1nc(C)c(C(/C=C/c2ccccc2O)=N/N=C(N)N)s1	-19.2%	-19.4%	-21.4%	-7.1%	-10.6%	-33.2%
CCCCCCNC(=O)c1ccc(C(=O)NCCCCCC)cc1	3.4%	-13.3%	-27%	-19.5%	6%	-31.9%
Oc1cccc2c(NC(=S)Nc3ccccc3)cccc12	37.2%	22.8%	18.2%	15.5%	39.5%	32.9%
O=C1/C(=C/c2ccccc2)SC(=S)N1C1OC(CO)C(O)C(O)C1O (stereo not given)	3.45%	11.8%	-8.4%	8.95%	-3.95%	6.9%
O=C(Nc1ccccc1Cl)c1ccc([N+](=O)[O-])cc1	11.4%	15.4%	18.6%	10.3%	11.2%	24.6%
CS1(C)=NC(=O)C2=C(N=1)c1ccccc1S2(=O)=O	-10.9%	-6%	-19%	-19.6%	1.85%	-7.85%
NC(=O)C1=CCCC1	6%	-0.1%	0.5%	10.2%	12.8%	-3.3%
COC(=O)c1cc2c(cc1CC1Cc3cc4c(cc3C1=O)CCC4)CCC2 (stereo not given)	-16.1%	-42.3%	-10.4%	9.3%	19.6%	1.65%
COc1ccc(NC=O)c(C(=O)CCNC(C)=O)c1	-14.9%	-20.2%	-13.4%	-6.8%	-16.3%	-51.2%
CC(C)C(O)C(C)N (stereo not given)	1.4%	-5.9%	0.7%	4.9%	3.2%	3.5%
COc1cc2cc3c4ccc(OC)c(OC)c4cc[n+]3c(C)c2cc1OC (tested in a mixture with another compound)	98.1% (active)	97.7% (active)	98.8% (active)	98.4% (active)	98.2% (active)	98% (active)
COC(=O)C(C)=C1CCCCC1	17.9%	-3.9%	-13.2%	-38%	11.6%	-13.2%
CCN(CC)CC(C)C(O)(Cc1ccccc1)c1ccc(Cl)cc1 (stereo not given)	21.4%	17.6%	27.9%	33.5%	10.1%	17.4%
O=c1cnn(C2OC(C(O)CO)C(O)C2O)c(=O)[nH]1 (stereo not given)	-6.9%	-81.5%	-8.75%	-27.6%	-11.2%	-18.4%
COc1cc(SC)c(OC)cc1C	4.15%	0.65%	-12.4%	-22.4%	-6%	4.85%
CCN(CC)CCNc1cccc(Cl)c1	60.1%	9.25%	34.4%	25.2%	29.1%	47.5%
CCCCCCCCN1CSC(=S)N(c2ccc3[nH]c(=S)sc3c2)C1	48.9%	17.6%	34%	27.9%	5.2%	35.5%
